Experimental data: PubChem BioAssay
Results filed as inconclusive are left out. Activity calls are given as the source filed them.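 How the source made its calls, unless noted: active means normalized viability below 100% at a tested concentration; inactive means the rest.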

What was measured:
[1] = growth inhibition of DIPG glioma cells, dose response, cell-based, SU-DIPG-XVII, MIPE5.0, CellTiter-Glo, qHTS (AID 1347060; cut-off not given, nearly all actives have AC50 up to about 26 µM;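 on AC50: cells exposed to compound for 48 hours before viability readout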); conditions: SU-DIPG-XVII viability, CellTiter-Glo ATP luminescence
[2] = growth inhibition of DIPG glioma cells, dose response, cell-based, SU-DIPG-XIII, MIPE4.0, CellTiter-Glo, qHTS (AID 1347061; cut-off not given, nearly all actives have AC50 up to about 37 µM;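 further: cells exposed to compound for 48 hours before readout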); conditions: SU-DIPG-XIII viability, CellTiter-Glo ATP luminescence
[3] = growth inhibition of DIPG glioma cells, dose response, cell-based, JHH-DIPG-1, MIPE4.0, CellTiter-Glo, qHTS (AID 1347062; cut-off not given, nearly all actives have AC50 up to about 27 µM;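 on AC50: cells exposed to compound for two days before readout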); conditions: JHH-DIPG-1 viability, CellTiter-Glo ATP luminescence
[4] = growth inhibition of DIPG glioma cells, dose response, cell-based, SU-DIPG-XIII, MIPE5.0, CellTiter-Glo, qHTS (AID 1347064; cut-off not given, nearly all actives have AC50 up to about 23 µM;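 on AC50: cells exposed to compound for 48 hours before the viability read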); conditions: SU-DIPG-XIII viability, CellTiter-Glo ATP luminescence
[5] = viability loss in pontine glioma line – cell-based, SU-DIPG-XXV, MIPE5.0, CellTiter-Glo, qHTS, dose response (AID 1347065; cut-off not given, nearly all actives have AC50 up to about 26 µM;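 further: cells exposed to compound for 48 hours before ATP readout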); conditions: CellTiter-Glo ATP luminescence
[6] = SU-DIPG-VI glioma cell viability, MIPE4.0 library, CellTiter-Glo luminescence, qHTS (AID 1347066; cut-off not given, nearly all actives have AC50 up to about 30 µM;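 further: cells exposed to compound for 48 hours before readout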); conditions: CellTiter-Glo ATP luminescence
[7] = JHH-DIPG-1 glioma cell viability, MIPE5.0 library, CellTiter-Glo luminescence, qHTS (AID 1347067; cut-off not given, nearly all actives have AC50 up to about 26 µM;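 further: cells exposed to compound for 48 hours before readout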); conditions: JHH-DIPG-1 glioma viability, CellTiter-Glo ATP luminescence
[8] = SU-DIPG-XXV glioma cell viability, MIPE5.0 library, qHTS (AID 1347068; cut-off not given, nearly all actives have IC50 up to about 30 µM;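 on IC50: cells exposed to compound for 48 hours before viability readout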)
[9] = sensitizers of A549 cells to miR-34 induction, primary screen, imaging, A549 dox-inducible miR-34, nuclei and caspase counts (AID 1347080;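 active means compounds whose cell count with miR-34 switched on is under 0.7 times the count with it off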); conditions: A549 miR-34 inducible, Hoechst nuclei count, 48 h
[10] = survival rescue of mitochondrial mutant cells in low glucose, primary screen, MELAS cybrids, Rieske KO mouse fibroblasts, CellTiter-Glo (AID 1508586;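 active means mean z-score across replicates of 1.96 or higher in either the MELAS or the Rieske mutant cell line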;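 further: z relative to plate mean and SD of compound and empty wells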)
[11] = growth inhibition of DIPG glioma cells, dose response, cell-based, SU-DIPG-IV, MIPE4.0, CellTiter-Glo, qHTS (AID 1347063; cut-off not given, nearly all actives have AC50 up to about 30 µM;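 further: compound exposure lasted 48 hours before the viability readout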); conditions: SU-DIPG-IV viability, CellTiter-Glo ATP luminescence
[12] = modifiers of HSF1 nuclear foci, imaging, Selleck Cancer Library (AID 1347162; in the data active means plate-normalised HSF1 focus index below about 0.46); conditions: human cells, at 10 µM; SSMD: measured here: HSF1 foci SSMD mean; cell count: measured here: cell number; plate-normalised HSF1 focus index: stronger effect = lower value
[13] = ovarian cancer cell viability with rucaparib, profiling panel, oncology-focused library, rucaparib conditional (AID 1508598); conditions: patient-derived ovarian cancer cells, CellTiter-Glo viability, 144 h, stronger effect = lower value
[14] = stronger effect = lower value, cell number ratio, induced over uninduced
[15] = measured here: relative caspase fold change +Dox/-Dox
[16] = measured here: total cells with miR-34 induction, stronger effect = lower value
[17] = measured here: total cells without miR-34 induction
[18] = MELAS cybrid survival, CellTiter-Glo 48 h, stronger effect = higher value
[19] = Rieske KO mouse fibroblast survival, CellTiter-Glo 72 h

C[C@@H]1C(=O)OC2[C@H](O)[C@]34[C@H]5C[C@@H](C(C)(C)C)[C@]36[C@@H](OC(=O)[C@@H]6O)O[C@@]4(C(=O)O5)[C@]21O (stereo partly specified)
inactive: outcome [1] | outcome [2] | outcome [3] | outcome [4] | outcome [5] | outcome [6] | outcome [7] | outcome [8]

COc1ccccc1-c1cccc(-c2c(O)c3cc(C#N)c(Cl)cc3[nH]c2=O)c1
inactive: outcome [1] | outcome [2] | outcome [3] | outcome [4] | outcome [5] | outcome [6] | outcome [7] | outcome [8]

Cc1cc(C(=O)NOCCO)c(Nc2ccc(I)cc2F)n(C)c1=O
3770: cell count [9, 16]
active: AC50 [1] 0.166 µM | AC50 [2] 0.132 µM | AC50 [3] 0.105 µM | AC50 [4] 0.132 µM | AC50 [5] 0.295 µM | AC50 [7] 0.059 µM
-1.56: z-score [10, 19]
inactive: fold change [9, 14] 1.09 | z-score [10, 18] -0.704
3450: cell count [9, 17]
0.434: fold change [9, 15]

CC(C)(O)CCc1ccc(OCc2cc(-c3cccc(OC(F)F)c3)c3ncccc3c2)cc1
inactive: outcome [2] | outcome [3] | outcome [11] | outcome [6]
active: AC50 [1] 23.5 µM | AC50 [7] 23.5 µM

CC[C@H](CO)Nc1nc(NCc2ccccc2)c2ncn(C(C)C)c2n1
1.82: SSMD [12]
inactive: fold change [9, 14] 0.923 | plate-normalised HSF1 focus index [12] 1.11
1060: cell count [9, 17]
active: AC50 [1] 20.9 µM | AC50 [2] 16.6 µM | AC50 [3] 26.4 µM | AC50 [11] 20.9 µM
7490: cell count [12]
1.07: fold change [9, 15]
983: cell count [9, 16]

CN(CC(=O)N(Cc1ccc(C2CCCCC2)cc1)c1ccc(C(=O)O)c(O)c1)S(=O)(=O)c1c(F)c(F)c(F)c(F)c1F
active: AC50 [1] 8.33 µM | AC50 [2] 11.8 µM | AC50 [3] 16.6 µM | AC50 [4] 6.61 µM | AC50 [5] 9.34 µM | AC50 [6] 3.32 µM | AC50 [7] 3.72 µM | IC50 [8] 8.33 µM

CCc1cccc(CC)c1NC(=O)N1Cc2[nH]nc(NC(=O)c3ccc(N4CCN(C)CC4)cc3)c2C1
2350: cell count [9, 17]
-0.878: z-score [10, 19]
active: AC50 [1] 0.934 µM | AC50 [2] 14.8 µM | AC50 [4] 2.09 µM | AC50 [5] 0.661 µM
2360: cell count [9, 16]
inactive: outcome [3] | outcome [6] | fold change [9, 14] 1 | z-score [10, 18] -0.115
0.697: fold change [9, 15]

O=C(CCCCCCC(=O)Nc1cccnc1)NO
inactive: plate-normalised HSF1 focus index [12] 1.07
active: AC50 [1] 8.33 µM | AC50 [2] 9.35 µM | AC50 [3] 7.43 µM | AC50 [4] 5.9 µM | AC50 [5] 7.42 µM | AC50 [7] 3.32 µM
7080: cell count [12]
1.14: SSMD [12]

C/C=C1\NC(=O)[C@H]2CSSCC/C=C\[C@H](CC(=O)N[C@H](C(C)C)C(=O)N2)OC(=O)[C@H](C(C)C)NC1=O
active: AC50 [1] 0.0833 µM | AC50 [2] 0.0148 µM | AC50 [3] 0.0118 µM | AC50 [11] 0.00935 µM | AC50 [5] 0.059 µM | IC50 [8] 3.72 µM

CC1(C)C(N(O)C(=O)Nc2ccc(Cl)cc2)N(c2ccc(Cl)cc2)C(=O)N1CC(=O)N/N=C/C=C/c1ccc([N+](=O)[O-])o1 (stereo unspecified)
active: AC50 [1] 7.42 µM | AC50 [2] 26.4 µM | AC50 [3] 10.5 µM | AC50 [4] 3.72 µM | AC50 [5] 14.8 µM | AC50 [6] 20.9 µM | AC50 [7] 6.61 µM | IC50 [8] 18.6 µM

C[C@]12CC[C@H](O)CC1=CC[C@@H]1[C@@H]2CC[C@]2(C)C(c3cccnc3)=CC[C@@H]12
inactive: outcome [1] | outcome [2] | outcome [3] | outcome [4] | outcome [5] | outcome [6] | outcome [7] | plate-normalised HSF1 focus index [12] 1.06
1.68: SSMD [12]
7310: cell count [12]

OCCn1cc(-c2cnc3nnn(Cc4ccc5ncccc5c4)c3n2)cn1
active: viability ([13]; at 0.000305 µM, OCI-P5x cells, with rucaparib 20 µM, 100% = cells with rucaparib alone) 99.5% | viability ([13]; at 0.0195 µM, OCI-P5x cells, without rucaparib) 99.8% | viability ([13]; at 1.25 µM, OCI-P5x cells, without rucaparib) 99.8% | viability ([13]; at 5 µM, OCI-P5x cells, with rucaparib 20 µM, 100% = cells with rucaparib alone) 97.4% | viability ([13]; at 5 µM, OCI-P5x cells, without rucaparib) 94.2%
0.57: z-score [10, 19]
8280: cell count [9, 17]
7870: cell count [9, 16]
inactive: outcome [1] | outcome [2] | outcome [3] | outcome [4] | outcome [5] | outcome [7] | outcome [8] | fold change [9, 14] 0.95 | plate-normalised HSF1 focus index [12] 1.17 | z-score [10, 18] -0.449 | viability ([13]; at 0.000305 µM, OCI-C5x cells, with rucaparib 10 µM, 100% = cells with rucaparib alone) 111% | viability ([13]; at 0.000305 µM, OCI-C5x cells, without rucaparib) 109% | viability ([13]; at 0.000305 µM, OCI-P5x cells, without rucaparib) 102% | viability ([13]; at 0.00122 µM, OCI-C5x cells, with rucaparib 10 µM, 100% = cells with rucaparib alone) 118% | viability ([13]; at 0.00122 µM, OCI-C5x cells, without rucaparib) 110% | viability ([13]; at 0.00122 µM, OCI-P5x cells, with rucaparib 20 µM, 100% = cells with rucaparib alone) 106% | viability ([13]; at 0.00122 µM, OCI-P5x cells, without rucaparib) 105% | viability ([13]; at 0.00488 µM, OCI-C5x cells, with rucaparib 10 µM, 100% = cells with rucaparib alone) 119% | viability ([13]; at 0.00488 µM, OCI-C5x cells, without rucaparib) 113% | viability ([13]; at 0.00488 µM, OCI-P5x cells, with rucaparib 20 µM, 100% = cells with rucaparib alone) 102% | viability ([13]; at 0.00488 µM, OCI-P5x cells, without rucaparib) 102% | viability ([13]; at 0.0195 µM, OCI-C5x cells, with rucaparib 10 µM, 100% = cells with rucaparib alone) 118% | viability ([13]; at 0.0195 µM, OCI-C5x cells, without rucaparib) 112% | viability ([13]; at 0.0195 µM, OCI-P5x cells, with rucaparib 20 µM, 100% = cells with rucaparib alone) 102% | viability ([13]; at 0.0781 µM, OCI-C5x cells, with rucaparib 10 µM, 100% = cells with rucaparib alone) 124% | viability ([13]; at 0.0781 µM, OCI-C5x cells, without rucaparib) 117% | viability ([13]; at 0.0781 µM, OCI-P5x cells, with rucaparib 20 µM, 100% = cells with rucaparib alone) 102% | viability ([13]; at 0.0781 µM, OCI-P5x cells, without rucaparib) 101% | viability ([13]; at 0.313 µM, OCI-C5x cells, with rucaparib 10 µM, 100% = cells with rucaparib alone) 126% | viability ([13]; at 0.313 µM, OCI-C5x cells, without rucaparib) 118% | viability ([13]; at 0.313 µM, OCI-P5x cells, with rucaparib 20 µM, 100% = cells with rucaparib alone) 102% | viability ([13]; at 0.313 µM, OCI-P5x cells, without rucaparib) 106% | viability ([13]; at 1.25 µM, OCI-C5x cells, with rucaparib 10 µM, 100% = cells with rucaparib alone) 124% | viability ([13]; at 1.25 µM, OCI-C5x cells, without rucaparib) 113% | viability ([13]; at 1.25 µM, OCI-P5x cells, with rucaparib 20 µM, 100% = cells with rucaparib alone) 101% | viability ([13]; at 5 µM, OCI-C5x cells, with rucaparib 10 µM, 100% = cells with rucaparib alone) 148% | viability ([13]; at 5 µM, OCI-C5x cells, without rucaparib) 123%
2.68: SSMD [12]
1.2: fold change [9, 15]
7630: cell count [12]
